# In the library only some 3.3% were active in any assay of this set; here they are far more common.
# RE007 growth inh: less growth of the S. pombe RE007 Vpr strain; S. pombe RE007 Vpr strain, BacTiter-Glo ATP luminescence, 24 h; Potency, µM (top dose mostly 92.2 µM), for inactives: top-dose activity change, negative = less growth, most hits filed as inhibitors; hit rate 0.21% among 360,000; active = well fitted falling curve with a large enough effect; inconclusive = small, poorly fitted or top-dose-only effect; inactive = no such curve, though single readings can be large or run the other way; note: potency is the fitted concentration of half-maximal effect; % is set by controls: 0 for no effect and ±100 for the full control effect; nearly all actives have a fitted effect of over 50% in size
#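 Fission yeast RE007 carrying one integrated HIV-1 vpr copy, seeded at OD 0.01 in PMG+AL medium with 23 nL pinned compound. Grown 24 h at 30 degrees; viability read by BacTiter-Glo luminescence after 5 min.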
# Sm TGR inh: blocks Schistosoma mansoni thioredoxin glutathione reductase | Q962Y6 | purified TGR, DTNB reduction, TNB absorbance 405 nm | Potency, µM (series often up to 114 µM), for the others: top-dose activity change, negative = inhibition, usual class: inhibitors | hit rate 3% among 360,000; note: potency is the fitted concentration of half-maximal effect; % is set by controls: 0 for no effect and ±100 for the full control effect; nearly all actives have a fitted effect of over 60% in size
#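 TGR 20 nM + NADPH 100 uM (dispensed conc.), cpd preinc 15 min RT; start with NADPH (500 uM addition) then DTNB (15 mM addition). Kinetic TNB absorbance, 405 nm filter. Four-parameter Hill fit across titration.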
# TbPYK inhibitor: blocks Trypanosoma brucei pyruvate kinase | Q57TT1 | TbPYK enzyme, Kinase-Glo Plus ATP luminescence, 45 min | Potency, µM (titrated, usually from 76.8 µM), without a hit: at the highest dose activity, negative = inhibition, actives largely listed as inhibitors | hit rate 0.12% among 410,000; note: potency is the fitted concentration of half-maximal effect; % is set by controls: 0 for no effect and ±100 for the full control effect; nearly all actives have a fitted effect of over 50% in size
#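 Luminescent Kinase-Glo Plus end-point after 45 min room-temperature reaction of T. brucei pyruvate kinase started with 130 uM ADP (final). Buffer TEA 50 mM pH 7.2 with KCl, MgCl2, BSA, Tween-20; titration-based qHTS with fitted concentration-effect curves.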
# NS1 inh: influenza NS1 inhibition | Potency, µM (highest dose often 46.1 µM), for inactives: at the highest dose activity, positive = more growth | hit rate 0.4% among 270,000; calls by dose curve; note: potency is the fitted concentration of half-maximal effect; actives are rising curves; nearly all actives have a fitted effect of over 50% in size
#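 Growth recovery, yeast-based: influenza A NS1 expressed in S. cerevisiae causes slow growth, and suppressors are detected by OD600. The parent strain without NS1 is used as positive control.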
# SARS PLpro yeast: blocks SARS-CoV papain-like protease in a yeast assay; Potency, µM (titrated, usually from 32.9 µM), without a hit: at the highest dose activity, positive = growth rescue, usual class: activators; hit rate 0.19% among 330,000; S. cerevisiae expressing SARS-CoV PLpro, growth rescue; AID 485353; calls by dose curve; note: potency is the fitted concentration of half-maximal effect; 0% is about no effect; nearly all actives have a fitted effect of over 55% in size
# LmPK inh: blocks Leishmania mexicana pyruvate kinase activity | hit rate 0.37% among 290,000 | Q27686 | purified LmPK, Kinase-Glo ATP luminescence, 1 h | Potency, µM (highest dose often 57.5 µM), without a hit: at the highest dose activity change, negative = inhibition, hits mostly inhibitors; note: potency is the fitted concentration of half-maximal effect; % is set by controls: 0 for no effect and ±100 for the full control effect
# Target sequence (Q27686 whole entry, looked up): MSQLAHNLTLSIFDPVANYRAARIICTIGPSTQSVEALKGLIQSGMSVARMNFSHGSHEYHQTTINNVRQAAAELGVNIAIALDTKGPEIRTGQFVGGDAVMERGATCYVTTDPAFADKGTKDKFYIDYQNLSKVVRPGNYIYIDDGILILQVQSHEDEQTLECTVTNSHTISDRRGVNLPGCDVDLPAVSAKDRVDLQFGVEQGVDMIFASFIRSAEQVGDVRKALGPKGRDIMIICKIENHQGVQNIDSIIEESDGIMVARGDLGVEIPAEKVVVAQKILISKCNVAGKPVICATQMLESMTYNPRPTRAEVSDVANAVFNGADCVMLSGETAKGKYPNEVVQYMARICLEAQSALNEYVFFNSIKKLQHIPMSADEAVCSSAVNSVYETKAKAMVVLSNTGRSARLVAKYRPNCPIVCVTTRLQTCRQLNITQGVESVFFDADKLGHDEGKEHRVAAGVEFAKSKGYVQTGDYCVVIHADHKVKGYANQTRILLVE
#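 Screened at intermediate enzyme activity to detect both inhibitors and activators: LmPK at 0.1 nM, with a 0.5 nM enzyme column as activation reference. PEP 0.5 mM, ADP 0.1 mM; ATP detected by luminescence after 1 h.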
# NS1 inh valid: validation of influenza NS1 protein function inhibitors. activity change, negative = inhibition, % at 32.9 µM. shares compounds with NS1 inh. influenza NS1 function cell assay, 15-point titration. AID 492980. 1,400 tested, under 10 active; calls by dose curve; note: 0% is about no effect
# Flu PR8 replic: influenza NS1 inhibitors: inhibition of influenza A/PR/8/34 replication. MDCK infected influenza A/PR/8/34, virus titer TCID50; hits give low values. shares compounds with NS1 inh. hit rate 30% among 95. virus titer (log TCID50), log10 TCID50 at 5 µM; call rule not given here
# * = called active by the depositor; ? = inconclusive; nt = no result shown. Unless noted, calls come from the whole dose curve; as a rule, active = well fitted curve in the direction sought with a large enough effect; inconclusive = small, poorly fitted or top-dose-only effect, or another doubt; inactive = no such curve, though single readings can be large; an effect the other way counts as inactive or inconclusive.
SMILES,RE007 growth inh,Sm TGR inh,TbPYK inhibitor,NS1 inh,SARS PLpro yeast,LmPK inh,NS1 inh valid,others
CCn1cc(C(=O)N2CCN(c3cccc(C)c3C)CC2)c2cc(OC)c(OC)cc2c1=O,nt,5%,-1%,nt,nt,nt,nt,
O=C(Cc1ccc(Cl)cc1)Nc1ccc(N2CCN(C(=O)c3ccco3)CC2)c(Cl)c1,-9%,0%,-3%,0.28µM*,-1%,1%,?,
CCc1ccccc1NC(=O)c1ccc2c(c1)CCCN2S(C)(=O)=O,nt,-1%,-2%,nt,nt,nt,nt,
O=C1NC(=S)S/C1=C/c1ccc(N2CCOCC2)o1,?,3.5µM*,?,7.9µM*,-8%,?,2,
CCN(CC)CCN1C(=O)C(O)=C(C(=O)c2cccs2)C1c1ccccn1 (configuration not stated),-8%,?,-6%,9%,14%,1%,nt,
COc1cccc(N2CC(O)=C(c3ccccc3)C2=N)c1,-22%,-1%,-6%,7.1µM*,18%,-3%,1,
O=C(O)c1cccc(Cn2c(Cl)c(/C=N/NC(=O)c3ccccc3Cl)sc2=O)c1,-16%,-5%,-6%,0.79µM*,4%,-1%,7,
Cc1ccc(Cn2nnc3c(=O)[nH]c(C4CCN(S(=O)(=O)c5ccc(F)cc5)CC4)nc32)cc1,6%,4%,5%,13µM*,19%,-2%,4,
O=C1C2CCCN2C(c2cccnc2)N1c1cccc(Cl)c1 (configuration not stated),1%,-32%,-9%,3.5µM*,2%,7%,-9,
COc1ccccc1NS(=O)(=O)c1ccc(C)c(NC(=O)c2ccc(S(=O)(=O)N3CCCCCC3)cc2)c1,6%,-6%,3%,20µM*,?,6%,7,
CCCCNC(=O)c1ccc(NS(=O)(=O)c2ccc3[nH]c(=O)[nH]c3c2)cc1,24%,-4%,-7%,7%,-2%,-6%,nt,
O=C(NCc1ccc2[nH]c3c(c2c1)CCCC3)c1ccc(S(=O)(=O)N2CCCCC2)cc1,-10%,1%,4%,5µM*,2%,1%,6,
Cc1cccc(NC(=O)C2CCCN(c3nc(C)cc(C)n3)C2)c1 (configuration not stated),-6%,-1%,-3%,8.9µM*,-1%,0%,1,
Cc1cnn(-c2cc(N/N=C/c3ccccc3Cl)ncn2)c1,-4%,42%,2%,14µM*,3%,5%,-14,
CCOc1cc(N2CCOCC2)c(OCC)cc1NC(=O)Cc1cccc2ccccc12,1%,-11%,-4%,13µM*,17%,11%,-3,
CCOc1ccc(-c2nc(Cn3c(=O)cc(-c4ccccc4)c4c(C)nn(C)c43)c(C)o2)cc1OC,nt,6%,1%,nt,nt,nt,nt,
CC(=O)c1c(C)oc2c1cc(NS(=O)(=O)c1ccc(Br)cc1)c1ccccc12,nt,6%,18%,nt,nt,nt,nt,
COc1cccc(/C=N/NC(=O)c2nc(-c3ccccc3)cc(-c3ccccc3)n2)c1,1%,1%,-15%,?,6%,2%,-26,
COc1cc(OC)c(NC(=O)CN2C(=O)CCn3nc(-c4cccn4C)cc32)cc1Cl,nt,-19%,-7%,nt,nt,nt,nt,
CCc1ccc(NC(=O)CN(C)S(=O)(=O)c2ccc3c(c2)c(=O)n(C)c(=O)n3C)cc1,nt,11%,-2%,nt,nt,nt,nt,
Cc1cccc(OCc2nnc(SCC(=O)N3c4ccccc4CCc4ccccc43)o2)c1,1%,3%,-6%,13µM*,0%,4%,-20,Flu PR8 replic=8.5
O=C(CN(c1ccccc1)S(=O)(=O)c1ccccc1[N+](=O)[O-])NN=C1CCCCCCC1,-13%,7%,2%,1.3µM*,3%,6%,?,
CCC(=O)N(C1=C(NC)C(=O)c2ccccc2C1=O)C(C)C,-7%,-3%,-13%,nt,0%,-2%,nt,
COc1ccc(OC)c(NC(=O)CN2C(=O)COc3ccc(S(=O)(=O)NC4CCCC4)cc32)c1,nt,10%,-2%,nt,nt,nt,nt,
COc1ccc2c(c1)c1c(c(=O)n(-c3ccccc3)c(=O)n1CC(=O)Nc1ccc(F)cc1)n2C,nt,-1%,0%,nt,nt,nt,nt,
SMILES,RE007 growth inh,Sm TGR inh,TbPYK inhibitor,NS1 inh,SARS PLpro yeast,LmPK inh,NS1 inh valid,others
O=C(O)CNC(=O)[C@H]1NC(C(F)(F)F)(C(F)(F)F)OC1(C(F)(F)F)C(F)(F)F,nt,nt,nt,-6%,nt,nt,nt,
Cc1nc(N2CCCC2)c2c(C(=O)Nc3ccc(C)c(Cl)c3)c(C)oc2n1,nt,6%,4%,nt,nt,nt,nt,
COc1cccc(N2CCN(C(=O)c3ccc(CS(=O)c4cccc(Cl)c4)o3)CC2)c1 (configuration not stated),nt,-32%,-1%,nt,nt,nt,nt,
O=C(O)CCc1ccc(-c2ccccc2)[nH]1,nt,nt,nt,-5%,nt,nt,nt,
CCOc1ccc(NC(=S)NC(=O)/C=C/c2ccc(C)cc2)c([N+](=O)[O-])c1,0%,10%,-1%,-11%,-17%,0%,nt,
CC(=O)Nc1ccc(S(=O)(=O)N2CCC(c3nnnn3-c3ccccc3)CC2)cc1,nt,-2%,1%,nt,nt,nt,nt,
COc1cccc(NC(=O)Cc2nnc(SCC(=O)c3ccccc3)n2C)c1,-5%,-14%,-5%,7.9µM*,-2%,0%,-5,
COC(=O)c1ccc(NC(=O)N2CCC(CN3CCc4ccccc4C3)CC2)cc1,nt,-11%,4%,nt,nt,nt,nt,
CCCC(c1cc(C(C)(C)C)c(O)cc1C)c1cc(C(C)(C)C)c(O)cc1C,nt,nt,nt,0%,nt,nt,nt,
C/C(=N\NC(=S)Nc1ccc(C)c(C)c1)c1ccc(N2CCOCC2)cc1,-6%,-3%,5%,7.9µM*,-22%,-6%,?,
Nc1nc(NC(=O)CCCC(=O)O)nn1-c1ccccc1,1%,4%,-1%,4%,28%,7%,nt,
Cc1cc2cc(NC(=O)c3ccco3)ccc2[nH]1,-9%,8%,-16%,2.5µM*,3%,2%,?,

# Assay outcomes deposited in PubChem by National Center for Advancing Translational Sciences (NCATS).
